For 4 compounds, outcome and AC50 results are on record in PubChem BioAssay (EPA / NIEHS).

A short description of test [1]: ATG_M_32_CIS: Attagene CIS-FACTORIAL HepG2 Assay for M32 Transcription Factor (Internal Marker) (AID 2282949).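 Further: background control marker of the multiplexed CIS panel rather than a real target.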 To be noted: HepG2 Attagene cis-factorial M32 reporter, mRNA; actives raise or lower the signal. In outline: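 HepG2 cells transiently transfected with multiplexed cis-regulated reporter units, dosed 24 h. Reporter mRNA quantified by RT-PCR, 6-FAM labelling, HpaI digestion and capillary electrophoresis; bidirectional fit vs DMSO.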

Test [2] can be described thus: ATG_M_06_CIS: Attagene CIS-FACTORIAL HepG2 Assay for M06 Transcription Factor (Internal Marker) (AID 2282950). To be noted: HepG2 Attagene CIS-FACTORIAL M06 internal marker reporter; actives raise or lower the signal. In outline:
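HepG2 cells transiently transfected with cis-regulated multiple reporter transcription units were exposed to chemical for 24 h; reporter mRNA was quantified by RT-PCR, 6-FAM primer labelling, HpaI digestion and capillary electrophoresis, fitted bidirectionally against DMSO.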

For test [3], the target named is Hypoxia-inducible factor 1-alpha (Homo sapiens) (UniProt Q16665). As to the kind of experiment: ATG_HIF1a_CIS: Attagene CIS-FACTORIAL HepG2 Assay for human Hypoxia Inducible Factor 1 (HIF1A) (AID 2282951). The conditions noted are these: HepG2 Attagene cis-factorial HIF1a reporter transcription; actives raise or lower the signal. In short, it runs like this:
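In this multiplexed cell assay, HepG2 cells bearing transfected cis reporters are dosed for 24 h and reporter mRNA is read by RT-PCR plus capillary electrophoresis; signal increases and decreases are both scored against DMSO.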

Test [4] deals with Hepatocyte nuclear factor 6 (Homo sapiens) (UniProt Q9UBC0). The test is described as follows: ATG_HNF6_CIS: Attagene CIS-FACTORIAL HepG2 Assay for human Hepatocyte Nuclear Factor 6 (HNF6) (AID 2282952). The conditions noted are these: HepG2 Attagene cis-factorial HNF6 reporter transcription; actives raise or lower the signal. In outline:
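HepG2 cells transiently transfected with cis-element-driven multiplexed reporter units measuring endogenous transcription factor activity. After 24 h exposure, reporter mRNA quantified by RT-PCR, FAM-labelled fragments and capillary electrophoresis; bidirectional fitting versus DMSO.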

The target of test [5] is Heat shock factor protein 1 (Homo sapiens) (UniProt Q00613). The test is described as follows: ATG_HSE_CIS: Attagene CIS-FACTORIAL HepG2 Assay for human Heat Shock Transcription Factor 1 (HSE) (AID 2282953). To be noted: HepG2 HSE cis-reporter, Attagene RNA transcription; actives raise or lower the signal. In outline:
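HepG2 cells transiently transfected with multiple reporter transcription units under cis-regulatory promoter control, measuring endogenous transcription factor activity. After 24 h chemical exposure, reporter mRNA quantified by RT-PCR, fluorescent labelling, HpaI digestion and capillary electrophoresis; bidirectional fit versus DMSO.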

Test [6] is described as follows: ATG_MRE_CIS: Attagene CIS-FACTORIAL HepG2 Assay for human Metal Responsive Element (MRE) (AID 2282954). The conditions noted are these: HepG2 MRE cis-reporter transcription, Attagene multiplex; actives raise or lower the signal. In short, it runs like this:
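Step one: transfect HepG2 with cis-regulated reporter units. Step two: dose 24 h. Step three: isolate RNA, RT-PCR, 6-FAM label, HpaI digest, capillary electrophoresis. Fit bidirectionally to DMSO.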

Test [7] is described as follows: ATG_PBREM_CIS: Attagene CIS-FACTORIAL HepG2 Assay for human Phenobarbital-responsive Enhancer Module (PBREM) (AID 2282955). To be noted: HepG2 PBREM cis-reporter, Attagene multiplexed transcription; actives raise or lower the signal. In outline: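 After a 24 h incubation with test chemical, transfected HepG2 cells yield total RNA; reporter-specific RT-PCR products are fluorescently labelled, HpaI-digested and resolved by capillary electrophoresis against ROX size standards.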

The target in test [8] is Paired box protein Pax-6 (Homo sapiens) (UniProt P26367). As to the kind of experiment: ATG_Pax6_CIS: Attagene CIS-FACTORIAL HepG2 Assay for human Paired Box 6 (PAX6) (AID 2282956). The conditions noted are these: HepG2 CIS-FACTORIAL PAX6 reporter transcription, RNA readout; actives raise or lower the signal. In outline:
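HepG2 cells transiently transfected with multiplexed cis-promoter reporter units (endogenous TF activity) were dosed for 24 h. Reporter mRNA was quantified by RT-PCR, 6-FAM labeling, HpaI digestion and capillary electrophoresis; bidirectional fitting versus DMSO baseline.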

Test [9] is described as follows: ATG_PPRE_CIS: Attagene CIS-FACTORIAL HepG2 Assay for human Peroxisome Proliferator-activated Response Element (PPRE) (AID 2282958). To be noted: HepG2 PPRE cis-element reporter, Attagene transcription factor profiling; actives raise or lower the signal. In outline:
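Multiplexed reporter transcription units under cis-regulatory promoters were transfected into HepG2 cells to capture endogenous factor activity. A 24 h incubation preceded RNA isolation and fluorescent RT-PCR fragment analysis.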

A short description of test [10]: ATG_RORE_CIS: Attagene CIS-FACTORIAL HepG2 Assay for human RAR-related Orphan Receptor Element (RORE) (AID 2282959). To be noted: HepG2 Attagene cis-factorial RORE reporter, mRNA; actives raise or lower the signal. In short, it runs like this: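 Fluorescence intensity of reporter-specific cDNA fragments, separated by capillary electrophoresis, gives the signal. Source: HepG2 liver cells transiently transfected with cis-element reporters and exposed 24 h; DMSO-normalized bidirectional fit.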

The nature of test [11]: ATG_Sox_CIS: Attagene CIS-FACTORIAL HepG2 Assay for human SRY-box transcription factor (SOX) (AID 2282960). The conditions noted are these: HepG2 Attagene cis-factorial SOX reporter, mRNA; actives raise or lower the signal. In short, it runs like this:
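After 24 h of chemical treatment, transfected HepG2 reporter cells are lysed for total RNA. Transcript levels come from RT-PCR with labelled primer extension and capillary electrophoresis, analysed bidirectionally versus DMSO.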

For test [12], the target named is Transcription factor Sp1 (Homo sapiens) (UniProt P08047). As to the kind of experiment: ATG_Sp1_CIS: Attagene CIS-FACTORIAL HepG2 Assay for human Specificity Protein 1 (Sp1) (AID 2282961). To be noted: HepG2 Sp1 cis-reporter transcription, actives raise or lower the signal. In outline:
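Sp1-driven reporter mRNA, read as capillary electrophoresis fluorescence after RT-PCR, in transiently transfected HepG2 cells dosed for 24 h; signal change in either direction relative to DMSO.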

The nature of test [13]: ATG_SREBP_CIS: Attagene CIS-FACTORIAL HepG2 Assay for human Sterol Regulatory Element Binding (SREBP) (AID 2282962). The conditions noted are these: HepG2 Attagene cis-factorial SREBP reporter, mRNA; actives raise or lower the signal. In outline: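 HepG2 cells transiently transfected with multiplexed cis-element reporter units report endogenous transcription factor activity. After 24 h of chemical exposure, reporter mRNA was quantified by RT-PCR, 6-FAM labelling, HpaI digestion and capillary electrophoresis; bidirectional fits used DMSO as baseline.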

Test [14] deals with Signal transducer and activator of transcription 3 (Homo sapiens) (UniProt P40763). As to the kind of experiment: ATG_STAT3_CIS: Attagene CIS-FACTORIAL HepG2 Assay for human Signal Transducer and Activator of Transcription 3 (STAT3) (AID 2282963). To be noted: HepG2, Attagene cis-factorial STAT3 reporter transcription; actives raise or lower the signal. In short, it runs like this: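 Transcript-level reporter assay. HepG2 transient MRTU transfection, 24 h exposure, fluorescence detection after RT-PCR and CE; DMSO baseline.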
Chain of Signal transducer and activator of transcription 3 (Homo sapiens) (P40763 whole entry, looked up): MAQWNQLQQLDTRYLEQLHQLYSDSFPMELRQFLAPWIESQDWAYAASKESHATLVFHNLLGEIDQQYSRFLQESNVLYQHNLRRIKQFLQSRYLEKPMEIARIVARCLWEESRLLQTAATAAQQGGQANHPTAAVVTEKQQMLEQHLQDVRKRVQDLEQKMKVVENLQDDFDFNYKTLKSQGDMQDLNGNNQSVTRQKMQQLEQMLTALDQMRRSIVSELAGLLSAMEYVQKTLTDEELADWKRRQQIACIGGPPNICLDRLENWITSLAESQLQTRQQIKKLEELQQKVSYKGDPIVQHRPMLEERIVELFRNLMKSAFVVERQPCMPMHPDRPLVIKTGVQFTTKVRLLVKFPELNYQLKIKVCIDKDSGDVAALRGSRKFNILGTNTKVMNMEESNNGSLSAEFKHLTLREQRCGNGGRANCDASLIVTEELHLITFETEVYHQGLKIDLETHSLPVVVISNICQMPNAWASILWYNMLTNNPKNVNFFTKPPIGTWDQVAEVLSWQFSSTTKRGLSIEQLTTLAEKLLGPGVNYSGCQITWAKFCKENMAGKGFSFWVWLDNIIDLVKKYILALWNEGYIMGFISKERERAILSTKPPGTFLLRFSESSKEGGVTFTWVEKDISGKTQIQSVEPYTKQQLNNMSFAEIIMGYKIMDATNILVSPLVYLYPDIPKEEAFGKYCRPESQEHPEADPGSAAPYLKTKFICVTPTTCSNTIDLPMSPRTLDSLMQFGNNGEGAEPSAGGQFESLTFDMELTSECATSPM

A short description of test [15]: ATG_TA_CIS: Attagene CIS-FACTORIAL HepG2 Assay for human TA Basal Promoter (AID 2282964). The conditions noted are these: HepG2 Attagene CIS-factorial TA basal promoter reporter; actives raise or lower the signal. In short, it runs like this:
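HepG2 cells transiently transfected with multiplexed cis-promoter reporter units, dosed 24 h. Reporter mRNA measured by RT-PCR, 6-FAM labelling, HpaI digestion and capillary electrophoresis; bidirectional fit versus DMSO baseline, serving as background control.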

A short description of test [16]: ATG_TCF_b_cat_CIS: Attagene CIS-FACTORIAL HepG2 Assay for human T-Cell-Factor with beta-catenin (TCF/b-cat) (AID 2282965). The conditions noted are these: HepG2 TCF/beta-catenin cis-reporter transcription, actives raise or lower the signal. In outline: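 Using capillary electrophoresis as the read-out, labelled reporter cDNA fragments from transiently transfected HepG2 were sized and quantified. Exposure lasted 24 hours; activity in either direction was referenced to DMSO.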

Test [17] can be described thus: ATG_TAL_CIS: Attagene CIS-FACTORIAL HepG2 Assay for human TAL Basal Promoter (AID 2282966).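 Further: background control endpoint measuring basal TAL promoter reporter mRNA not a specific factor.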 To be noted: HepG2 Attagene cis-factorial TAL promoter reporter; actives raise or lower the signal. In outline: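 HepG2 cells transiently transfected with multiplexed cis-promoter reporter units, dosed 24 h. Reporter mRNA quantified by RT-PCR, 6-FAM labelling, HpaI digestion and capillary electrophoresis; TAL basal promoter serves as background control, fitted bidirectionally versus DMSO.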

Test [18] is described as follows: ATG_TGFb_CIS: Attagene CIS-FACTORIAL HepG2 Assay for human Transforming Growth Factor (TGF) (AID 2282967). To be noted: HepG2 Attagene CIS TGFb reporter, mRNA transcription; actives raise or lower the signal. In short, it runs like this:
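HepG2 cells transiently transfected with cis-promoter-driven multiplexed reporter units; 24 h compound exposure. Reporter mRNA measured by RT-PCR, 6-FAM labeling, HpaI digestion and capillary electrophoresis; bidirectional fit versus DMSO baseline.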

A short description of test [19]: ATG_VDRE_CIS: Attagene CIS-FACTORIAL HepG2 Assay for human Vitamin D Receptor Element (VDRE) (AID 2282968). To be noted: HepG2 VDRE cis-reporter transcription, actives raise or lower the signal. In short, it runs like this:
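RT-PCR/CE readout of reporter mRNA; HepG2, transient transfection, 24 h dosing; DMSO baseline; bidirectional analysis.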

Test [20] can be described thus: ATG_PXRE_CIS: Attagene CIS-FACTORIAL HepG2 Assay for human Pregnane X Receptor Element (PXRE) (AID 2282957). To be noted: HepG2 Attagene CIS-FACTORIAL PXRE reporter, mRNA; actives raise or lower the signal. In short, it runs like this: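 HepG2 cells transiently transfected with cis-element-driven multiplexed reporter units; after 24 h chemical exposure, reporter mRNA measured by RT-PCR, 6-FAM labelling, HpaI digestion and capillary electrophoresis. Bidirectional fitting relative to DMSO.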

Active and inactive are the calls of the source. How the source made its calls: active means hit-call score of the fitted dose curve at least 0.9, where 1 is the maximum; inactive means score below 0.9.

As a reminder, the AC50 is the midpoint of the concentration-response curve, whichever way the signal moves.

Chain of Transcription factor Sp1 (Homo sapiens) (P08047 whole entry, looked up): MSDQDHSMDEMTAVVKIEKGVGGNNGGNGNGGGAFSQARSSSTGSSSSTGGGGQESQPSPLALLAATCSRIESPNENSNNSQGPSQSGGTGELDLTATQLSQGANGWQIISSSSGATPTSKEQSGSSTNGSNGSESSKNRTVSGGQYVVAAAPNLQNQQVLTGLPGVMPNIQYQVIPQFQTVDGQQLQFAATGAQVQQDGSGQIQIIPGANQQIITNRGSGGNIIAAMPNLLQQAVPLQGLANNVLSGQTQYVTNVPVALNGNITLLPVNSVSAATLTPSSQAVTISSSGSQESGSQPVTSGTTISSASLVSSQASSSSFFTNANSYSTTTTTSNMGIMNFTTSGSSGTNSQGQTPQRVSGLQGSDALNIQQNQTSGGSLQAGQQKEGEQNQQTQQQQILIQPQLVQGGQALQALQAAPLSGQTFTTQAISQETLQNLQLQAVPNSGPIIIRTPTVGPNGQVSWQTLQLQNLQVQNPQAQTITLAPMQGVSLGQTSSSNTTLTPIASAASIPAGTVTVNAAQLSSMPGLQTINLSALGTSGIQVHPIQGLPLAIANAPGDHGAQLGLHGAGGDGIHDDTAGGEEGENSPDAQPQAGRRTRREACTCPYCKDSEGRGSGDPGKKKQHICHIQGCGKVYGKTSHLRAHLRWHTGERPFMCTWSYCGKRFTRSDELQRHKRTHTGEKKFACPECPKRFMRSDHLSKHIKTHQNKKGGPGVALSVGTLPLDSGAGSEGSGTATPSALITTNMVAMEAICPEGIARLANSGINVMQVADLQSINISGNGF
Chain of Hypoxia-inducible factor 1-alpha (Homo sapiens) (Q16665 whole entry, looked up): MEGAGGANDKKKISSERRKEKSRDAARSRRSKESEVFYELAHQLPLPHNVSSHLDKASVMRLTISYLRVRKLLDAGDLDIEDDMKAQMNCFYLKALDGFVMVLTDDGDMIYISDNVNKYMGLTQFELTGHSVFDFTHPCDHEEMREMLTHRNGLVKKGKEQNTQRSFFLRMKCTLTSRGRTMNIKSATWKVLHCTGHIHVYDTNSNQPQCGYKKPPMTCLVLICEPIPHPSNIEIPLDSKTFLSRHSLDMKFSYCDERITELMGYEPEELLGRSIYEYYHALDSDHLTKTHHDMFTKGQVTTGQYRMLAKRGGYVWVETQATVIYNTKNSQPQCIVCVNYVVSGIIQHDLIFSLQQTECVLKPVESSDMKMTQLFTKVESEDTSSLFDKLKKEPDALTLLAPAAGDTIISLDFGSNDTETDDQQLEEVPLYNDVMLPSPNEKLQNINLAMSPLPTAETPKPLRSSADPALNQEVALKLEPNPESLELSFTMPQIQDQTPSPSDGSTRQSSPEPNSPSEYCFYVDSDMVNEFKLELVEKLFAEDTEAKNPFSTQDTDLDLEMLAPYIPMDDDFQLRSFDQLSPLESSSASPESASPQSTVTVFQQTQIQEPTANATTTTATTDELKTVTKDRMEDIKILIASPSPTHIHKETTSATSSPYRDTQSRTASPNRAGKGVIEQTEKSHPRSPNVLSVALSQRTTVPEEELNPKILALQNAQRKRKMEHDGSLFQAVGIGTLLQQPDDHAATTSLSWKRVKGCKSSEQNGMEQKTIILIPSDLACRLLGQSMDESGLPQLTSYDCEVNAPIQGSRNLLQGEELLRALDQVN
Chain of Heat shock factor protein 1 (Homo sapiens) (Q00613 whole entry, looked up): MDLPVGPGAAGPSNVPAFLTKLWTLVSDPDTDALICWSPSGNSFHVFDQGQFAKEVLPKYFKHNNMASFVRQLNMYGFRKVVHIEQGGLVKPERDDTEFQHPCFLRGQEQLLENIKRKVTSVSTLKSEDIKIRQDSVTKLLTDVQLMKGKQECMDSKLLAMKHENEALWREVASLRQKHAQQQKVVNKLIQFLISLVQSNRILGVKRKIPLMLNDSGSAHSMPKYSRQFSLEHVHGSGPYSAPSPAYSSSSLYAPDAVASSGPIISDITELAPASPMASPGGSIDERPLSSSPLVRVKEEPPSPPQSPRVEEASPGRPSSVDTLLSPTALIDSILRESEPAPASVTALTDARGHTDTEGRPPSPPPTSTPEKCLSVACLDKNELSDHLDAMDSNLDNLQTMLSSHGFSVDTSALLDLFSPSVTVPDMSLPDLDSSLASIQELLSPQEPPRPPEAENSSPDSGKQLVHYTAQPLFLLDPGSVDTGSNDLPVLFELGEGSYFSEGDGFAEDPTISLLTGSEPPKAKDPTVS
Chain of Paired box protein Pax-6 (Homo sapiens) (P26367 whole entry, looked up): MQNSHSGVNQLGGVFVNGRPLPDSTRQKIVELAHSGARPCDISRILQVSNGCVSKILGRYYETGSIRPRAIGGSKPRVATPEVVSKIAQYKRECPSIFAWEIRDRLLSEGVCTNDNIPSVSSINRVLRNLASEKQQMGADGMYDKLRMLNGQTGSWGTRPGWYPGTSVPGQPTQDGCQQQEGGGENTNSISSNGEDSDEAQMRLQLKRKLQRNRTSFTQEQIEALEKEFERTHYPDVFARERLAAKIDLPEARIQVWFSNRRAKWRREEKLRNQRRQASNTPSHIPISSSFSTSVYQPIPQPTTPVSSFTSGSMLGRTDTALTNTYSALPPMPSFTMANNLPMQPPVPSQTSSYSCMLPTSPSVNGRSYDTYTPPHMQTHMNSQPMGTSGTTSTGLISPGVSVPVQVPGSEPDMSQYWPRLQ
Chain of Hepatocyte nuclear factor 6 (Homo sapiens) (Q9UBC0 whole entry, looked up, the tested form may be a part): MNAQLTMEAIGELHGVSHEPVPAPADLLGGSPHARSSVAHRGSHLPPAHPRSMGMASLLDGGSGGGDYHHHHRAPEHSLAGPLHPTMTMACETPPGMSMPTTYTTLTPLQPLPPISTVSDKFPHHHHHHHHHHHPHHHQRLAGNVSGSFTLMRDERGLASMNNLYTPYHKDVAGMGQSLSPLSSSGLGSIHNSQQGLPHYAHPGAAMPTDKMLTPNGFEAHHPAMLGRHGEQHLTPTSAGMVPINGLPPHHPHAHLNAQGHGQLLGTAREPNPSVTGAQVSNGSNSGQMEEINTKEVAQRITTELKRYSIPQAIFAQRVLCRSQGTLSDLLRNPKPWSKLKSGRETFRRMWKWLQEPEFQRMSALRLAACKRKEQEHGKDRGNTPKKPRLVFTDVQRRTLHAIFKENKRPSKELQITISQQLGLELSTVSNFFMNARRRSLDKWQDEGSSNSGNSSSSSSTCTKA

As to `C[As+](C)(C)CC(=O)[O-]`, the compound was classed as inactive in test [1], in test [2], in [3], in [4], in [5] and in test [6]. Also, the result in [7], in test [8], in test [9], in test [10], in test [11] and in test [12] was inactive. In addition, the compound was classed as inactive in test [13], in test [14], in [15], in test [16], in test [17] and in [18]. The compound was called inactive in [19].
With `O=S(=O)(F)C(F)(F)C(F)(F)C(F)(F)C(F)(F)F`, the call in [1], in [2], in test [3], in test [4], in [5] and in [6] was inactive. For the same compound, the outcome in test [7], in test [8], in test [9], in test [10], in [11] and in test [12] was inactive. Besides, the outcome in test [13], in [14], in test [15], in test [16], in test [17] and in [18] was inactive. Moreover, the outcome in [19] was inactive.
Consider `CCNc1nc(NCC)nc(SC)n1`, for which the compound was classed as inactive in test [1], in [2], in [3], in test [4], in test [5] and in test [6]. In addition, the result in [7], in test [8], in [10], in test [11], in test [12] and in [14] was inactive. Also, the outcome in test [15], in [16], in test [17], in test [18] and in test [19] was inactive. Moreover, the AC50 in test [20] is 27.9 µM (active).
As for `O=C(CCl)Nc1ccccc1`, the AC50 is 134 µM (active) in test [1]; 69.2 µM (active) in test [3]; 49 µM (active) in [5]; 56.4 µM (active) in test [6]; 33.4 µM (active) in test [20]; 3.66 µM (active) in [9]. The AC50 was 32.9 µM (active) in test [11], 25.8 µM (active) in test [12], 6.32 µM (active) in [13] and 43.7 µM (active) in test [19]. For the same compound, the call in test [2], in test [4], in test [7], in test [10], in test [14] and in test [15] was inactive. Also, the result in test [16], in test [17] and in test [18] was inactive.
